Results from PubChem BioAssay (Tox21).
Values joined by “and” are separate entries in the source; they are usually repeats but may differ in a detail not shown here. Identical values can stand only once. Inconclusive results are not listed. A call without a number means that no potency is given here. More than one record can exist for a structure, and the calls need not agree. Active and inactive are the calls of the source. Calls come from the whole dose curve; as a rule, active = well fitted cell-killing curve with a large enough effect in the repeat runs; inconclusive = weak or mixed curves; inactive = no such curve, though single readings can be large or run the other way.

Test: qHTS assay to identify small molecule antagonists of the androgen receptor (AR) signaling pathway - cell viability counter screen (AID 743033; note: nearly all actives have a fitted effect of over 45% in size)
Conditions: AR-bla HEK293 viability, CellTiter-Glo luminescence, 16 h; series mostly up to 58.5 µM; activity change, negative = cytotoxicity: at the top concentration
Excerpt: National Center for Advancing Translational Sciences [NCATS]
NIH Chemical Genomics Center [NCGC]
U.S. Environmental Protection Agency [EPA]
National Institutes of Environmental Health Sciences [NIEHS]
National Toxicology Program [NTP]
U.S. Food and Drug Administration [FDA]
Androgen receptor (AR), a nuclear hormone receptor, plays a critical role in AR-dependent prostate cancer and other androgen related diseases. Endocrine disrupting chemicals (EDCs) and their interactions with steroid hormone receptors like AR may cause disruption of normal endocrine function as well as interfere with metabolic homeostasis, reproduction, developmental and behavioral functions. To identify the compounds that inhibit AR signaling, GeneBLAzer AR-UAS-bla-GripTite cell line (Invitrogen, Carlsbad, CA, USA) containing a beta-lactamase reporter gene under control of an Upstream Activator Sequence (UAS) stably integrated into HEK293 cells was used to screen the Tox21 10K compound library. The cytotoxicity of the Tox21 compound library against the AR-bla cell line was tested in parallel by measuring the cell viability using CellTiter-Glo assay in the same wells.
Tox21 Assay Protocol Summary:
AR-bla cells were dispensed at 2,000 cells/5 uL of assay medium per well into black wall/clear-bottom 1536-well plates using a Multidrop Combi (ThermoFisher Scientific, Waltham, MA) dispenser. After the assay plates were incubated at a 37C and 5% CO2 for 4 hr, 23 nL of compounds dissolved in DMSO, positive controls or DMSO only was transferred to the assay plate by a Pintool station (Kalypsys, San Diego, CA), followed by addition of 1 uL of agonist (R1881) in culture medium using a Bioraptr Flying Reagent Dispenser (FRD) workstation (Beckman Coulter, Indianapolis, IN, USA). The plates were incubated at a 37C and 5% CO2 for 16 h. After 1 uL of LiveBLAzerTM B/G FRET substrate was added using a Bioraptr FRD, the plates were incubated at room temperature for 2 h and fluorescence intensity was measured by an Envision plate reader (PerkinElmer, Shelton, CT). For cell viability readout that measures cytotoxicity, 4 ul/well of CellTiter-Glo reagent was added into the assay plates using a Bioraptr FRD. After 30 min incubation at room temperature, the luminescence intensity in the plates was measured using a ViewLux (PerkinElmer) plate reader.
Potency is the fitted concentration of half-maximal effect.

Row | Structure (SMILES) | Potency | activity change, negative = cytotoxicity
1 | OCC1CCCO1 (stereo not given) | inactive | 
2 | CCCCC/C=C\C/C=C\CCCCCCCC(=O)OC |  | 1.51% (inactive)
3 | NC(=O)NNc1ccccc1 | inactive | 
4 | CC1(C)CC(N=C=O)CC(C)(CN=C=O)C1 (stereo not given) | inactive | 
5 | CC1Cc2ccccc2N1NC(=O)c1ccc(Cl)c(S(N)(=O)=O)c1 (stereo not given) | inactive | 
6 | Cc1ccc(N)c(S(=O)(=O)O)c1 | inactive | 
7 | CC1=C(CC(=O)O)c2cc(F)ccc2/C1=C\c1ccc(S(C)=O)cc1 (stereo not given) | inactive | 
8 | CS(=O)(=O)Nc1ccc([N+](=O)[O-])cc1Oc1ccccc1 | inactive | 
9 | CC1(C)O[C@@H]2C[C@H]3[C@@H]4C[C@H](F)C5=CC(=O)CC[C@]5(C)[C@H]4[C@@H](O)C[C@]3(C)[C@]2(C(=O)CO)O1 | inactive | 
10 | CC(=O)CCc1ccccc1 | inactive | 
11 | CC(C)Cc1ccccc1 | inactive | 
12 | C=C1CC[C@H](O)CC1=C/C=C1\CCC[C@]2(C)[C@@H]([C@H](C)/C=C/[C@H](C)C(C)C)CC[C@@H]12 | inactive and 43.3 µM (active) | 
13 | CC1=CC[C@H]2C[C@@H]1C2(C)C | inactive | 
14 | Clc1ccc(Cl)c(Cl)c1Cl | inactive | 
15 | CCc1ccccc1O | inactive | 
16 | CN(CCOc1ccc(CC2SC(=O)NC2=O)cc1)c1ccccn1 (stereo not given) | inactive | 
17 | Nc1nc2ncc(CNc3ccc(C(=O)N[C@@H](CCC(=O)O)C(=O)O)cc3)nc2c(=O)[nH]1 | inactive | 
18 | CCOC(=O)C1OC1c1ccccc1 (stereo not given) | inactive | 
19 | O=C(Oc1ccccc1)c1ccc(O)cc1 | inactive | 
20 | OCC#CCO | inactive | 

Row | Structure (SMILES) | Potency | activity change, negative = cytotoxicity
21 | CC(=O)[C@@]1(O)CC[C@H]2[C@@H]3CCC4=CC(=O)CC[C@]4(C)[C@H]3CC[C@@]21C | inactive | 
22 | CCCCCCCCCCC=CC1CC(=O)OC1=O (stereo not given) |  | -5.41% (inactive)
23 | Cn1c([N+](=O)[O-])cnc1COC(N)=O |  | 0.134% (inactive)
24 | Cc1cc(=O)[nH]c(C(C)C)n1 | inactive | 
25 | Cc1ccc(C(=O)O)o1 | inactive | 
26 | CCCCC(CC)COC(=O)CCCCCCCC(=O)OCC(CC)CCCC (stereo not given) | inactive | 
27 | C[C@@H]1O[C@@H](OC[C@H]2O[C@@H](Oc3c(-c4ccc(O)c(O)c4)oc4cc(O)cc(O)c4c3=O)[C@H](O)[C@@H](O)[C@@H]2O)[C@H](O)[C@H](O)[C@H]1O | inactive | 
28 | O=Nc1ccc(O)cc1 |  | -0.441% (inactive)
29 | O=C(c1cc(O)c(O)c(O)c1)c1ccc(O)c(O)c1O | inactive | 
30 | COC(=O)c1ccccc1O | inactive | 
31 | COCC(C)O (stereo not given) | inactive | 
32 | CCCCOCCO |  | 5.58% (inactive)
33 | CCCCNC(N)=O | inactive | 
34 | c1ccc2ccccc2c1 | inactive | 
35 | O=C1O[C@H](CO)[C@@H](O)[C@H](O)[C@H]1O | inactive | 
36 | C=C1C2CCC(C2)C1(C)C (stereo not given) | inactive | 
37 | Nc1cc(-c2ccncc2)c[nH]c1=O | inactive | 
38 | CCCCC(CC)COC(=O)/C=C\C(=O)OCC(CC)CCCC (stereo not given) | inactive | 
39 | Nc1c(S(=O)(=O)O)cc(Br)c2c1C(=O)c1ccccc1C2=O | inactive | 
40 | O=C1CCCCC1 | inactive | 
